According to PubChem BioAssay (NCI):
The panel holds about 79,000 compounds, 15% with a hit somewhere; the sample as a whole holds those more often. Unmarked numbers belong to inactive results. Active and inactive are the calls of the source. Cut-off read from the data, not from the text of the source: active = growth inhibition above about 70%; inactive = the rest.

Assays:
[1] = NCI Yeast Anticancer Drug Screen. Data for the rad50 strain (AID 155);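 note: 0% = growth of vehicle-only cultures of the same strain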; conditions: S. cerevisiae rad50 strain growth inhibition, hits give high values
Procedure, shortened: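 Readout: growth inhibition relative to vehicle-treated cultures. Compound exposure was carried out in a genetically defined yeast strain deficient in DNA damage repair.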

[2] = NCI Yeast Anticancer Drug Screen. Data for the mec2-1 strain (AID 157); conditions: S. cerevisiae mec2-1 strain, hits give high values
Procedure, shortened: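 Cells of the genetically defined mec2-1 yeast strain are incubated with test compound. Inhibition of growth is calculated against vehicle-treated controls.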

[3] = NCI Yeast Anticancer Drug Screen. Data for the sgs1 mgt1 strain (AID 161);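 note: 0% = growth of cultures given vehicle only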; conditions: S. cerevisiae sgs1 mgt1 strain, hits give high values
Procedure, shortened: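 Read-out: growth inhibition vs vehicle controls. Cells: mutant yeast strain deficient in DNA damage repair.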

[4] = NCI Yeast Anticancer Drug Screen. Data for the cln2 rad14 strain (AID 165);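 note: 0% = growth equal to vehicle treated cultures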; conditions: S. cerevisiae cln2 rad14 strain, hits give high values
Procedure, shortened: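 The screen exposed genetically defined yeast (cln2 rad14) to test compounds and scored growth inhibition relative to vehicle-treated controls.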

[5] = NCI Yeast Anticancer Drug Screen. Data for the bub3 strain (AID 167); conditions: S. cerevisiae bub3 mutant strain, hits give high values
Procedure, shortened: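 Readout: yeast growth inhibition, expressed relative to vehicle-only wells. The test organism is a mutant strain from a panel with lesions in DNA repair or checkpoint genes.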

[6] = NCI Yeast Anticancer Drug Screen. Data for the mlh1 rad18 strain (AID 175); conditions: S. cerevisiae mlh1 rad18 strain growth inhibition, hits give high values
Procedure, shortened: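 Compound-treated yeast growth, normalised to vehicle controls. Strain bears defined DNA repair mutations.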

[7] = at 5.0 µM (retest, dose inferred, filed as 0.5)
[8] = at 50.0 µM (retest, dose inferred, filed as 5.0)

Row | SMILES | growth inhibition [1, 7] [%] | growth inhibition [1, 8] | growth inhibition ([1]; at 50.0 µM) | growth inhibition [2, 7] [%] | growth inhibition [2, 8] | growth inhibition ([2]; at 50.0 µM) | growth inhibition [3, 7] [%] | growth inhibition [3, 8] | growth inhibition ([3]; at 50.0 µM) | growth inhibition [4, 7] [%] | growth inhibition [4, 8] | growth inhibition ([4]; at 50.0 µM) | growth inhibition [5, 7] [%] | growth inhibition [5, 8] | growth inhibition ([5]; at 50.0 µM) | growth inhibition [6, 7] [%] | growth inhibition [6, 8] | growth inhibition ([6]; at 50.0 µM)
1 | O=C(NCCCN1CC2CCCC2C1)C(C1CCCCC1)C1CCCCC1 (centres undefined) | -5 | 94% (active) | 99.6% (active) | -12 | 76% (active) | 99.5% (active) | -9 | 92% (active) | 99.5% (active) | 0 | 98% (active) | 99.2% (active) | -22 | 99% (active) | 99.5% (active) | -3 | 96% (active) | 99.5% (active)
2 | Cc1ccccc1N=Nc1sc(N)nc1-c1ccccc1 | -6 | 94% (active) | 33.5% | 8 | 98% (active) | 22.2% | -2 | 95% (active) | 54.8% | -1 | 88% (active) | -4.85% | -7 | 98% (active) | 30.6% | -1 | 95% (active) | 43.7%
3 | Oc1ccc(C2CCc3ccccc32)cc1 (centres undefined) | -6 | 98% (active) | 99.6% (active) | -36 | 98% (active) | 99.8% (active) | -7 | 98% (active) | 99.1% (active) | -11 | 98% (active) | 99.3% (active) | -28 | 94% (active) | 99.5% (active) | -7 | 98% (active) | 99.4% (active)
4 | COc1cc(Cc2n[nH]c(=S)n2-c2ccccc2)c(S(=O)(=O)N2CCOCC2)cc1OC | 4 | 1% | -10.2% | -2 | -5% | -5.2% | 9 | -6% | -0.7% | 1 | 0% | 82.7% (active) | -3 | 7% | -32% | -2 | -62% | 11.4%
5 | COc1ccc2ccccc2c1Cc1c(OC)ccc2ccccc12 | -2 | 98% (active) | -11.7% | -2 | 98% (active) | 8.65% | -2 | 98% (active) | -2.7% | -15 | 98% (active) | 7.65% | -5 | 98% (active) | -6.35% | 0 | 98% (active) | 9.35%
6 | COC(O)C(=O)c1ccc2c(c1)CC1(C2)Cc2cc3c(cc2C1=O)CCC3 (centres undefined) | 28 | 99% (active) | 20.2% | 40 | 99% (active) | 23.9% | 33 | 98% (active) | 52.1% | 23 | 99% (active) | 57.4% | 35 | 99% (active) | 31.6% | 41 | 99% (active) | 45.9%
7 | Cc1c(Cl)c(Cl)cc([N+](=O)[O-])c1Cl | 41 | 49% | 24.9% | 51 | 45% | 37.6% | -5 | 15% | 46% | 31 | 47% | -6.9% | 11 | 38% | 52.4% | 25 | 46% | 19.4%
8 | C#CC(CC(C)CC(C)(C)C)NC (centres undefined) | 2 | 91% (active) | 97.2% (active) | 2 | 58% | 85.5% (active) | 0 | 97% (active) | 96.8% (active) | 7 | 53% | 76% (active) | 2 | 86% (active) | 92.3% (active) | 1 | 73% (active) | 96% (active)
